This is an account of results in PubChem BioAssay (NCI).

Compounds without any hit were thinned out: in the full panel of roughly 83,000, 20% have a hit.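 Activity criterion: percent growth below 10, measured after cells in 96-well plates were exposed to a single compound concentration for 48 hours.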 Unmarked numbers belong to inactive results. Activity calls are given as the source filed them.

Some test systems named below: DU-145 prostate; K-562 leukemia; MALME-3M melanoma; MDA-MB-231 breast; RXF 393 renal; SF-268 CNS; SF-295 CNS; SF-539 CNS; UACC-257 melanoma; M14 melanoma; HCT-15 colon; HT29 colon; SNB-75 CNS; SNB-19 CNS; U251 CNS; PC-3 prostate; SK-MEL-5 melanoma; UACC-62 melanoma; LOX IMVI melanoma; SK-MEL-28 melanoma.
Holding throughout (test): NCI-60 one-dose screen, 48 h (100 = growth as untreated, 0 = no growth, -100 = all killed)
What all share (details): 10 µM unless noted

In the case of `CC(=O)N1N=C(c2ccc(C(F)(F)F)c(F)c2)CC1c1[nH]c(C)c(C(=O)NCC(F)(F)F)c1C` (stereo not given), the growth with DU-145 prostate was 85.5%; in the assay with K-562 leukemia, 97.6%; in the assay on MALME-3M melanoma it was 43.5%; in the assay on MDA-MB-231 breast, 38.8%; with RXF 393 renal it was 31%; in the assay on SF-268 CNS it was 60.7%. Further, the growth is 70.9% with SF-295 CNS; 56.3% in the assay on SF-539 CNS; 91.6% in the assay with UACC-257 melanoma; 78.8% in the assay with M14 melanoma; 95.3% in the assay on HCT-15 colon; 78.5% with HT29 colon. Also, the growth is -8.37% (active) in the assay on SNB-75 CNS; 47.9% in the assay with SNB-19 CNS; 78.8% in the assay with U251 CNS; 70.8% with PC-3 prostate; 81.7% with SK-MEL-5 melanoma; 87.7% in the assay on UACC-62 melanoma. Besides, the growth with LOX IMVI melanoma was 71.5%; in the assay with SK-MEL-28 melanoma it was 69.8%.

`COc1ccc(Nc2ncc(Br)c(NCCCNC(=O)C3CCCC3)n2)cc1`: the growth is 48.9% with DU-145 prostate; 31.2% with K-562 leukemia; 58.5% in the assay with MALME-3M melanoma; -27.7% (active) with MDA-MB-231 breast; -20.9% (active) in the assay with RXF 393 renal; 21.6% with SF-268 CNS. In addition, the growth with SF-295 CNS is 39.4%; in the assay on SF-539 CNS it was 2.9% (active); in the assay with UACC-257 melanoma, 96.5%; in the assay with M14 melanoma it was 61.5%; in the assay with HCT-15 colon, 37.1%; with HT29 colon, 47.5%. In addition, the growth was 51.1% with SNB-75 CNS; 35.2% in the assay with SNB-19 CNS; 27.2% in the assay on U251 CNS; 44% in the assay with PC-3 prostate; 67.5% in the assay with SK-MEL-5 melanoma; 46.2% in the assay with UACC-62 melanoma. Further, the growth in the assay with LOX IMVI melanoma is 11%; in the assay on SK-MEL-28 melanoma it was 57.2%.

`CS(=O)(=O)Nc1cc(-c2ccc3ncnc(Nc4ccc5c(cnn5Cc5cccc(F)c5)c4)c3c2)cnc1Cl`: the growth is 16.2% in the assay on DU-145 prostate; 19.4% with K-562 leukemia; -36.1% (active) in the assay with MALME-3M melanoma; 1.43% (active) with MDA-MB-231 breast; -25.7% (active) with RXF 393 renal; 1.24% (active) with SF-268 CNS. Moreover, the growth in the assay with SF-295 CNS was 6.42% (active); in the assay with SF-539 CNS it was -16.6% (active); in the assay with UACC-257 melanoma, 20.2%; with M14 melanoma it was 1.49% (active); in the assay with HCT-15 colon it was 46.9%; in the assay with HT29 colon it was 5.83% (active). Also, the growth in the assay with SNB-75 CNS was -13.9% (active); in the assay on SNB-19 CNS, 22.2%; in the assay on U251 CNS it was 9.46% (active); with PC-3 prostate, 10.9%; in the assay on SK-MEL-5 melanoma, -68.3% (active); with UACC-62 melanoma, -8.95% (active). For the same molecule, the growth with LOX IMVI melanoma is -44.8% (active); with SK-MEL-28 melanoma it was -12.6% (active).

Regarding `COc1cc(-c2cncn2-c2ccc(-c3nc4ccc(F)cc4s3)cc2)ccc1F`, the growth with DU-145 prostate is -7.18% (active); in the assay on K-562 leukemia, 62.8%; in the assay on MALME-3M melanoma, 99.3%; with MDA-MB-231 breast, 103%; with RXF 393 renal, 52.5%; in the assay on SF-268 CNS it was 81.3%. In addition, the growth is 90% in the assay on SF-295 CNS; 92.8% with SF-539 CNS; 79.7% with UACC-257 melanoma; 102% with M14 melanoma; 30.5% in the assay with HCT-15 colon; 30.8% in the assay with HT29 colon. Further, the growth in the assay on SNB-75 CNS is 127%; in the assay on SNB-19 CNS, 86.7%; in the assay with U251 CNS, 83%; in the assay with PC-3 prostate, 107%; with SK-MEL-5 melanoma it was 68.7%; in the assay with UACC-62 melanoma it was 84.8%. Also, the values for the growth in the assay with LOX IMVI melanoma and in the assay with SK-MEL-28 melanoma were 86.7% and 95.9%, respectively.

For `O=C(Nc1nc(-c2ccc(Cl)cc2)nc2c1sc(=S)n2-c1ccccc1)C(F)(F)F`, the growth in the assay on DU-145 prostate was 37.5%; with K-562 leukemia, 57.2%; in the assay with MALME-3M melanoma, 21.2%; in the assay with MDA-MB-231 breast, 37.5%; in the assay with RXF 393 renal, 29%; with SF-268 CNS, 36.1%. Besides, the growth in the assay with SF-295 CNS is 7.16% (active); with SF-539 CNS it was 8.63% (active); with UACC-257 melanoma, 51.1%; in the assay on M14 melanoma it was 40.3%; in the assay with HCT-15 colon, 54.9%; with HT29 colon it was 17.5%. The growth is -44.1% (active) with SNB-75 CNS; 61.5% in the assay on SNB-19 CNS; 8.47% (active) in the assay with U251 CNS; 38.6% in the assay on PC-3 prostate; 64.9% in the assay with SK-MEL-5 melanoma; 21.1% with UACC-62 melanoma. The growth with LOX IMVI melanoma is -20.4% (active); in the assay with SK-MEL-28 melanoma, 78.9%.

For the molecule `N#CC1=C(N)Oc2c(sc3c(Br)cccc23)C1c1ccc(Cl)cc1` (stereo not given), the growth in the assay on DU-145 prostate is 20%; in the assay on K-562 leukemia it was 7.37% (active); with MALME-3M melanoma, 50.4%; with MDA-MB-231 breast, 9.21% (active); in the assay with RXF 393 renal it was -18% (active); in the assay with SF-268 CNS it was 20.2%. In addition, the growth in the assay with SF-295 CNS was 6.9% (active); in the assay with SF-539 CNS, -38.2% (active); in the assay on UACC-257 melanoma it was 64%; with M14 melanoma, 1.7% (active); in the assay on HCT-15 colon, 8.47% (active); in the assay with HT29 colon, -14.2% (active). Also, the growth with SNB-75 CNS is 4.29% (active); in the assay on SNB-19 CNS, 37%; in the assay with U251 CNS, 7.28% (active); in the assay with PC-3 prostate it was 17.3%; with SK-MEL-5 melanoma, 17.3%; in the assay on UACC-62 melanoma, 10.3%. Also, the growth was 23.3% with LOX IMVI melanoma and 44.8% in the assay on SK-MEL-28 melanoma.

For the molecule `CC/C(=C(/c1ccc(Cl)cc1)c1ccc(OCCN(C)C)cc1)c1ccc(Cl)cc1`, the growth with DU-145 prostate is 77.7%; in the assay on K-562 leukemia, 16%; in the assay with MALME-3M melanoma, 73.9%; in the assay with MDA-MB-231 breast, 83.3%; in the assay on RXF 393 renal, 68.5%; in the assay on SF-268 CNS, 77.4%. The growth is 69.7% in the assay on SF-295 CNS; 86.2% with SF-539 CNS; 72.2% in the assay with UACC-257 melanoma; 88.1% with M14 melanoma; 32.2% in the assay with HCT-15 colon; 22.4% in the assay with HT29 colon. The growth was 61.9% in the assay with SNB-75 CNS; 78.4% with SNB-19 CNS; 37.8% in the assay with U251 CNS; 71.4% in the assay on PC-3 prostate; 86.4% in the assay with SK-MEL-5 melanoma; 96.3% with UACC-62 melanoma. The results for the growth in the assay with LOX IMVI melanoma and in the assay with SK-MEL-28 melanoma were 65.3% and 90.3%, respectively.
